Experimental findings from PubChem BioAssay (Tox21) are described below.

Inconclusive results are not listed. Activity calls are given as the source filed them. Calls come from the whole dose curve; as a rule, active = well fitted curve in the direction sought with a large enough effect in the repeat runs; inconclusive = weak or mixed curves; inactive = no such curve, though single readings can be large; an effect the other way counts as inactive or inconclusive.

Experiment [1] addresses Cytochrome P450 2C19 (Homo sapiens) (UniProt P33261). Put plainly: Cytochrome P450 Family 2 Subfamily C Member 19 (CYP2C19) small molecule antagonists: luciferase reporter qHTS assay (AID 1671197). Note: nearly all actives have a fitted effect of over 65% in size. Note: potency is the fitted concentration of half-maximal effect. The method in brief:
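Relative luminescence units recorded 20 min after the detection reagent stopped a 1 h, 37C CYP2C19 reaction on proluciferin substrate, which was started by NADPH regeneration following 10 min room-temperature compound preincubation; ketoconazole positive control.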
Background: A reporter such as luciferase makes a cellular process visible.

Experiment [2] addresses Cytochrome P450 1A2 (Homo sapiens) (UniProt P05177). Put plainly: Cytochrome P450 Family 1 Subfamily A Member 2 (CYP1A2) small molecule antagonists: luciferase reporter qHTS assay (AID 1671199). Note: nearly all actives have a fitted effect of over 50% in size. Note: potency is the fitted concentration of half-maximal effect. The method in brief:
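CYP1A2 turnover of a luminogenic substrate was quantified after 1 h with NADPH regeneration at room temperature. Furafylline served as positive control.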

For experiment [3], the target named is Voltage-gated inwardly rectifying potassium channel KCNH2 (Homo sapiens) (UniProt Q12809). Put plainly: Human Ether-a-go-go-Related Gene (hERG) channel small molecule antagonists: fluorescence cell-based qHTS assay (AID 1671200).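 Note: hERG-expressing U2OS cells given a thallium stimulus after FluxOR II dye loading; series mostly up to about 77 µM; nearly all actives have a fitted effect of over 50% in size.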 The method in brief:
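Channel function was assessed by thallium flux. Cells seeded the previous day and kept at 37 C took up FluxOR II dye over 1 h in the dark at room temperature, then sat another 10 min before stimulation.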
On the technique in general: The hERG channel carries a current that helps repolarise heart muscle cells.

Experiment [4] addresses Cytochrome P450 3A4 (Homo sapiens) (UniProt P08684). Put plainly: Cytochrome P450 Family 3 Subfamily A Member 4 (CYP3A4) small molecule antagonists: luciferase reporter qHTS assay (AID 1671201). Note: series mostly up to about 120 µM; nearly all actives have a fitted effect of over 50% in size. An outline of the steps:
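Compounds in DMSO were pin-transferred onto CYP3A4 enzyme-substrate mix and held 10 min at room temperature. NADPH regenerating solution started the reaction for 1 h; luciferin detection reagent stopped it, and luminescence was read after 20 min.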

In experiment [5] the target is Cytochrome P450 2C9 (Homo sapiens) (UniProt P11712). Put plainly: Cytochrome P450 Family 2 Subfamily C Member 9 (CYP2C9) small molecule antagonists: luciferase reporter qHTS assay (AID 1671198). Note: nearly all actives have a fitted effect of over 50% in size. Note: potency is the fitted concentration of half-maximal effect. An outline of the steps:
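Enzyme-substrate mix preincubated with compound 10 min at room temperature; reaction started with NADPH regeneration solution, 1 h 37C. Luminescent luciferin product read after 20 min detection reagent.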

Chain of Voltage-gated inwardly rectifying potassium channel KCNH2 (Homo sapiens) (Q12809 whole entry, looked up): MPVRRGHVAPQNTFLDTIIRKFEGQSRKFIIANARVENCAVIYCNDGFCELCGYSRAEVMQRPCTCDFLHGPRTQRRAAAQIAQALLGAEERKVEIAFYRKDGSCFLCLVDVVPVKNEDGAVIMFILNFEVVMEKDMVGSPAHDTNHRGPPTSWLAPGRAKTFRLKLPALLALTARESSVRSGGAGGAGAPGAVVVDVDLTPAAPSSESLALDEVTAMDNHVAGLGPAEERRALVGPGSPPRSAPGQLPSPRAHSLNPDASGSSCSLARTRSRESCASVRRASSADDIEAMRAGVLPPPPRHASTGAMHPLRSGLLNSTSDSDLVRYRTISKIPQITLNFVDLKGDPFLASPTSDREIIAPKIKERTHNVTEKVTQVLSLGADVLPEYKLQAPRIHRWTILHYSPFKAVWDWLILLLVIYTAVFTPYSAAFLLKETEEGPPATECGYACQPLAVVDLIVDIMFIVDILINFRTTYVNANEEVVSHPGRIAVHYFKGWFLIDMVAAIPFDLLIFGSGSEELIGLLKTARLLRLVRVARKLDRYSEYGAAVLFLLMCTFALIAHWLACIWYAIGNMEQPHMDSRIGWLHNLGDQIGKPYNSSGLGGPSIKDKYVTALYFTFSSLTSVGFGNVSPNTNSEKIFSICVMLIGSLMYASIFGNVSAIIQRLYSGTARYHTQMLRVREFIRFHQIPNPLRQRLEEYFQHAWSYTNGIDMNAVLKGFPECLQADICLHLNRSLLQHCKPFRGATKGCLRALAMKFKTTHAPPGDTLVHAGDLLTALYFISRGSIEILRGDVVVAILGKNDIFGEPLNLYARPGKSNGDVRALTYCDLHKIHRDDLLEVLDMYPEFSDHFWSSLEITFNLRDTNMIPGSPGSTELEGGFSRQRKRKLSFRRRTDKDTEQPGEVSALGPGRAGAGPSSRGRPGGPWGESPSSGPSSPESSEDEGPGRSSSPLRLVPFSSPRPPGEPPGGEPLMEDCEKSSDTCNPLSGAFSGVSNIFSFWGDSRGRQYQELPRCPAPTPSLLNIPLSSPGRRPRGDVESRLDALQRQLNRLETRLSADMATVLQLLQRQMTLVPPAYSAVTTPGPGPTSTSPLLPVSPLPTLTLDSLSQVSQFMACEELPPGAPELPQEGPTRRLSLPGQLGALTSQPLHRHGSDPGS
Chain of Cytochrome P450 2C9 (Homo sapiens) (P11712 whole entry, looked up): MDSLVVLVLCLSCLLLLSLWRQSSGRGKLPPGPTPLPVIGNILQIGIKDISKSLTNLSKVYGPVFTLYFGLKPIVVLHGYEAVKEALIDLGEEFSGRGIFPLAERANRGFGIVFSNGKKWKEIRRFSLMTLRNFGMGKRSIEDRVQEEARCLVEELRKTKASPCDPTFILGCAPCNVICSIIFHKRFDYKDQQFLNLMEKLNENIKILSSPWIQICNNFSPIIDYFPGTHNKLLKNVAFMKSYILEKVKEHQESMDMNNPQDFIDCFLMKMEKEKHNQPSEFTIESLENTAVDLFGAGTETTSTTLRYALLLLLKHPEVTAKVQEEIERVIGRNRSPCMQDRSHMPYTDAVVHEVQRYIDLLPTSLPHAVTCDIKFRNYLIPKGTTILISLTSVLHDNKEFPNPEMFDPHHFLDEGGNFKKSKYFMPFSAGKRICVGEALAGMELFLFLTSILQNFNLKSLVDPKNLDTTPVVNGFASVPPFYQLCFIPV
Chain of Cytochrome P450 1A2 (Homo sapiens) (P05177 whole entry, looked up): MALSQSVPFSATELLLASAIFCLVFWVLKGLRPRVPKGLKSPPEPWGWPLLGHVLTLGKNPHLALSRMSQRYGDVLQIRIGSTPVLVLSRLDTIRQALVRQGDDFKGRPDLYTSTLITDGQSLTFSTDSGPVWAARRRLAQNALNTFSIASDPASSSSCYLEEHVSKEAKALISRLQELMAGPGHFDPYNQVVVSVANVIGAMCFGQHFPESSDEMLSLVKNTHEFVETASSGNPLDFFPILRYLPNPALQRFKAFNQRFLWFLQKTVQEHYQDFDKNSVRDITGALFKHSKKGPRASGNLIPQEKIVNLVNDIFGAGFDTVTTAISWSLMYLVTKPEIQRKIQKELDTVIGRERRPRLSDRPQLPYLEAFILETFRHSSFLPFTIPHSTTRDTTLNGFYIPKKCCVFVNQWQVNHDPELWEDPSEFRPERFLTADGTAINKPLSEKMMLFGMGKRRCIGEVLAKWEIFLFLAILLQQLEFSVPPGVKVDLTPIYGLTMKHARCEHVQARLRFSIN
Chain of Cytochrome P450 2C19 (Homo sapiens) (P33261 whole entry, looked up): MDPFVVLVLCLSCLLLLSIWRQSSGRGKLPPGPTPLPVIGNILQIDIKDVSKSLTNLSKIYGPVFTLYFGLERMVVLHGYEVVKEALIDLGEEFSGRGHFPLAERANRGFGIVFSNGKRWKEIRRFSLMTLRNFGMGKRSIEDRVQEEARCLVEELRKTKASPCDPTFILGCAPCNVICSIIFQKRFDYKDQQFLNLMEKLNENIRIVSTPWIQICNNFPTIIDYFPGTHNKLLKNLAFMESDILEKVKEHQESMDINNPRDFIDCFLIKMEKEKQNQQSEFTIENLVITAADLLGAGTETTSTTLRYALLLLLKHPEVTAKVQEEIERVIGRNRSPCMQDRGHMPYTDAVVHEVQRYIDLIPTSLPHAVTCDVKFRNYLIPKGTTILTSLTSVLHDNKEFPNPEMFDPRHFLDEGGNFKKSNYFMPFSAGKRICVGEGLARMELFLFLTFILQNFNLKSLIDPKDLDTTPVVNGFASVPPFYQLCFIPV
Chain of Cytochrome P450 3A4 (Homo sapiens) (P08684 whole entry, looked up): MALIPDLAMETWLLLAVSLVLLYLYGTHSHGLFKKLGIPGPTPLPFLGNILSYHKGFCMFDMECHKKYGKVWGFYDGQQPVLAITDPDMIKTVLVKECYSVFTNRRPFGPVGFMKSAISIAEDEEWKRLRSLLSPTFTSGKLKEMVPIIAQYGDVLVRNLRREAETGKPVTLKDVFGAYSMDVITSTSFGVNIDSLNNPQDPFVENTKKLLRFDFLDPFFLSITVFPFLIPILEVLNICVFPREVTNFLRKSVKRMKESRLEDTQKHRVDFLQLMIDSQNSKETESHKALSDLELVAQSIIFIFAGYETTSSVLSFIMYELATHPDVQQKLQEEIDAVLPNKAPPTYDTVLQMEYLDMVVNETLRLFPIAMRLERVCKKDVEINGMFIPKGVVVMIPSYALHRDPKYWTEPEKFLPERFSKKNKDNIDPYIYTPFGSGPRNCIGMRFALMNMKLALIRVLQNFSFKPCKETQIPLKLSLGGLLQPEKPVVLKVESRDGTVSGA

With `O=C1c2cccc(O)c2C(=O)c2c(O)cc(CO)cc21`, the Potency entry in experiment [1], in experiment [3] and in experiment [4] was “inactive” throughout. The Potency in experiment [2] is 8.94 µM (active).
As to `CCOc1ccc(NC(=O)CC(C)=O)cc1`, the Potency in experiment [1] is 56.4 µM (active); in experiment [2], 31.7 µM (active). For the same compound, the Potency entry in experiment [4] was “inactive”.
On to `CC(C)(C)c1cc(CCC(=O)OCC(COC(=O)CCc2cc(C(C)(C)C)c(O)c(C(C)(C)C)c2)(COC(=O)CCc2cc(C(C)(C)C)c(O)c(C(C)(C)C)c2)COC(=O)CCc2cc(C(C)(C)C)c(O)c(C(C)(C)C)c2)cc(C(C)(C)C)c1O`, for which the Potency in experiment [1] was 33.8 µM (active); in experiment [2], 6.75 µM (active). For the same compound, the Potency result in experiment [4] is “inactive”.
Turning to `O=C1Nc2cc(Cl)ccc2Oc2ccccc21`, the figures for the Potency in experiment [1] and in experiment [2] were 15.5 µM (active) and 1.95 µM (active), respectively. For the same compound, the Potency entry in experiment [3] and in experiment [4] was “inactive” each time.
`OC(CCN1CCCCC1)(c1ccccc1)C1CCCCC1` (stereo not given): the Potency entry in experiment [5] and in experiment [2] was “inactive” in each case.
In the case of `O=C(O)/C=C/c1cnc[nH]1`, the Potency in experiment [1] was 79.8 µM (active). In addition, the Potency entry in experiment [3] and in experiment [4] was “inactive” in each case.
With `N#CCCNCCC#N`, the Potency result in experiment [1], in experiment [3] and in experiment [4] was “inactive” each time.
Regarding `Cc1ccccc1N=Nc1ccc(N=Nc2c(O)ccc3ccccc23)c(C)c1`, the figures for the Potency in experiment [1] and in experiment [2] were 34.7 µM (active) and 13.8 µM (active), respectively. The Potency result in experiment [3] and in experiment [4] was “inactive” throughout.
In the case of `COc1ccc(OC)c(OC)c1`, the Potency in experiment [5] was 22.4 µM (active); in experiment [2], 39.9 µM (active). For the same compound, the Potency result in experiment [3] and in experiment [4] was “inactive” throughout.
Turning to `CCCCC(CC)(CO)CO`, the Potency in experiment [1] is 56.4 µM (active). In addition, the Potency entry in experiment [2], in experiment [3] and in experiment [4] was “inactive” in each case.
Consider `O=S(=O)(O)c1ccc(O)c2ncccc12`, for which the Potency result in experiment [1], in experiment [2], in experiment [3] and in experiment [4] was “inactive” each time.
Turning to `CCCC(C)C`, the Potency is 71.7 µM (active) in experiment [1] and 63.9 µM (active) in experiment [2]. Also, the Potency result in experiment [4] is “inactive”.
For the compound `CC(=O)Nc1ccc(/C=N/NC(N)=S)cc1`, the Potency entry in experiment [5], in experiment [2], in experiment [3] and in experiment [4] was “inactive” throughout.
